Experimental data: PubChem BioAssay
Values without a mark were called inactive. How the calls were made is not given here.

The molecules below were run against Pantothenate synthetase (Mycobacterium tuberculosis (strain ATCC 25618 / H37Rv)) (UniProt P9WIL5) (assay: Coupled enzyme confirmation of inhibitors against recombinant Mtb PanC (AID 375;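 further: 0% = full reaction with vehicle and 100% = no enzyme background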)). Conditions: coupled enzyme assay; at 10 µM, hits give high values.
Chain of Pantothenate synthetase (Mycobacterium tuberculosis (strain ATCC 25618 / H37Rv)) (P9WIL5 whole entry, looked up): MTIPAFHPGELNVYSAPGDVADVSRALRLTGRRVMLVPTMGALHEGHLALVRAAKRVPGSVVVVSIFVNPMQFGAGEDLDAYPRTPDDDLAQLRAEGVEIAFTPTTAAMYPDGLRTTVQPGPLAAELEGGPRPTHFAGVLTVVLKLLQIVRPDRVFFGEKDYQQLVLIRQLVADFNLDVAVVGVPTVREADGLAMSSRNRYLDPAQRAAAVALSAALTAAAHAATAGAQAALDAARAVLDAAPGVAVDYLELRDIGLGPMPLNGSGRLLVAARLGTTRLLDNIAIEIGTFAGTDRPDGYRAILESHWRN

Structure (SMILES) | inhibition [%]
O=C(C1CC2CCC1C2)N1CCN(Cc2ccc3c(c2)OCO3)CC1 (stereo not given) | 8
Cc1c(C(=O)N2CCCC2)sc(NC(=O)c2cccs2)c1C#N | 0
CCOc1ccccc1C1C(C(=O)Nc2ccc(OC)cc2)=C(C)Nc2nc(CCCO)nn21 (stereo not given) | 0
CCOc1ccc(OCc2cccc(C(=O)N3CCCC3)c2)cc1 | 6
Cc1nc(NC(=O)c2ccccc2)sc1-c1csc(NCc2ccco2)n1 | 0
Cc1cc(Nc2ccccc2)n(-c2ccccc2)n1 | 3
Cc1cc(C)c2c(n1)nn1c(C3CC3)cc(C(F)(F)F)nc21 | 5
Cn1c(=O)cc(SCC(=O)NCC2CCCO2)c2ccc(Cl)cc21 (stereo not given) | 10
CCCN1C2CCCC1CC(NC(=O)Nc1cccc(C(C)=O)c1)C2 (stereo not given) | 1
Cc1occc1C(=O)N1CCN(c2ncccn2)CC1 | 6
CCOc1ccc(C2C(C#N)=C(N)Oc3cc(C)n(CCN(C)C)c(=O)c32)cc1OCC (stereo not given) | 0
Cc1ccc(C(=O)NC2CC3CCCC(C2)N3C(=O)NC2CCCCC2)cc1 (stereo not given) | 8
O=C(C1CCN(S(=O)(=O)Cc2ccccc2)CC1)N1CCN(c2ncccn2)CC1 | 0
O=C(C1CC1)N1CCc2cc(S(=O)(=O)N(CCO)Cc3ccccc3)ccc21 | 0
Oc1cccc(Nc2nc(NCC3CCCO3)c3ccccc3n2)c1 (stereo not given) | 1
O=C(NC1CC2CCC1C2)c1ccc(CN2CCOCC2)cc1 (stereo not given) | 5
COCCNC(=O)CSc1nc(-c2ccc(OC)c(OC)c2)cc(C(F)(F)F)n1 | 2
CCOC(=O)N1CCN(C(=O)C2c3cc(OC)c(OC)cc3C(=O)N3CCc4ccccc4C23)CC1 (stereo not given) | 4
CC1(C)CC(=O)c2cc(OCC(=O)NCCCN3CCN(c4ccccc4F)CC3)ccc2O1 | 0
CC(C(=O)NCCCN1CCOCC1)n1cccc1C(=O)c1ccccc1 (stereo not given) | 0

Structure (SMILES) | inhibition [%]
CC(C)CCNC(=O)C1CCN(C(=O)N(C)C)CC1 | 0
O=C1CSC(c2cccc(F)c2)N1c1ccccc1F (stereo not given) | 2
Cc1ccc(S(=O)(=O)N2CCCC(C(=O)NC3=NCCS3)C2)cc1 (stereo not given) | 12
CCC(C)NC(=O)CC1Oc2ccc(C)cc2NC1=O (stereo not given) | 0
COc1ccccc1-c1nc(SCc2ccccn2)n[nH]1 | 0
CCn1nccc1C(=O)Nc1nccs1 | 5
COc1ccc(-c2nc3c(c(=O)n(C)c(=O)n3C)n2CC2CC(c3ccccc3)=NO2)cc1OC (stereo not given) | 1
COc1ccc(OCCC(=O)NCc2ccccc2)cc1 | 0
Cc1ccc(Cn2c(SCC(C)C)nc3c2c(=O)n(C)c(=O)n3C)cc1 | 3
CCCCC(O)(C(NC=O)C(=O)OC)C(F)(F)F (stereo not given) | 2
CCC(C)(C)n1nnnc1C(c1ccccc1OC)N1CCSCC1 (stereo not given) | 5
CCOC(=O)CSc1nc2cc(C(=O)NCc3ccco3)ccc2c(=O)n1C1CCCCC1 | 0
C=CCOc1nc(N2CCCC2)nc(N2CCCC2)n1 | 5
COc1ccc(C(=O)NCCSc2ccccn2)cc1 | 5
Cc1ccc2c(c1)C(N1CCCC1=O)CC(c1ccco1)N2 (stereo not given) | 0
Cc1cccc(Cc2nnc(NC(=O)c3cccc(S(=O)(=O)N4CCOCC4)c3)s2)c1 | 0
O=C(Cn1cnc2c(oc3ccccc32)c1=O)N1CCN(c2ccccc2)CC1 | 1
CCCn1c(=O)c2[nH]c(C3CCCC3)nc2n(CCC)c1=O | 7
Cc1ccc(C)c(NC(=O)c2ccc3c(c2)N(Cc2ccc(F)cc2)C(=O)CS3=O)c1 (stereo not given) | 0
COc1ccc(C2=NOC(C(=O)NCc3ccc(F)cc3)C2)cc1OC (stereo not given) | 0
